Potency, outcome and activity change, positive = activation data for eight compounds are collected here from PubChem BioAssay (Tox21).

The nature of experiment [1]: qHTS assay to identify small molecule antagonists of the estrogen related receptor (ERR) signaling pathway from Tox21 library - cell viability counter screen (AID 1224834). Further: nearly all actives have a fitted effect of over 30% in size. Further: potency means the concentration at half of the fitted maximal effect. The procedure, abridged:
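Compounds in DMSO were pinned onto ERR cells that had been incubated for 6 h, and the plates were held at 37 C for 17.5 h. CellTiter-Fluor reagent was then added and fluorescence was measured after 30 min.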
A general note: In qHTS, concentration-response curves come from the screen itself.

The nature of experiment [2]: qHTS assay to identify small molecule agonists of the constitutive androstane receptor (CAR) signaling pathway - cell viability counter screen (AID 1224836). Further: nearly all actives have a fitted effect of over 45% in size. Further: potency means the concentration at half of the fitted maximal effect. The procedure, abridged:
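Counter screen multiplexed with the CAR reporter readout: HepG2 cells co-transfected with hCAR and the CYP2B6-2.2kb construct receive a 15-concentration compound series and 0.75 uM PK11195 (final), then CellTiter-Fluor fluorescence is read after 23 h.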

Experiment [3] in a line: qHTS assay to identify small molecule antagonists of the constitutive androstane receptor (CAR) signaling pathway - cell viability counter screen (AID 1224837). Further: nearly all actives have a fitted effect of over 45% in size. Further: potency means the concentration at half of the fitted maximal effect. Summed up:
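Cells are seeded, rested 4 hr at 37 C/5% CO2, dosed with compound (15-point series) and 50 nM CITCO, incubated a further 23 hr, and then CellTiter-Fluor reagent is added before fluorescence is read. The line is HepG2 with stable hCAR and CYP2B6-2.2kb.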

Experiment [4] addresses Nuclear receptor subfamily 1 group I member 3 (Homo sapiens) (UniProt Q14994). Briefly: qHTS assay to identify small molecule antagonists of the constitutive androstane receptor (CAR) signaling pathway (AID 1224838).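 Further: HepG2 cells stably expressing hCAR with CYP2B6 luciferase reporter stimulated by CITCO; nearly all actives have a fitted effect of over 40% in size.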 Further: potency means the concentration at half of the fitted maximal effect. Summed up:
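Luminescence from a CYP2B6-2.2kb promoter reporter in hCAR-expressing HepG2 cells reflects CAR signaling. Cells received compounds at 15 concentrations and 50 nM CITCO (final), then incubated 24 h at 37 C/5% CO2.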

The target is the same in experiment [5]. Briefly: qHTS assay to identify small molecule agonists of the constitutive androstane receptor (CAR) signaling pathway (AID 1224839). Further: nearly all actives have a fitted effect of over 15% in size. Further: potency means the concentration at half of the fitted maximal effect. On activation: on the % scale 0 is the no-effect control and ±100 the full control effect. Summed up: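 A 15-concentration quantitative screen uses HepG2 cells co-transfected stably with human CAR and CYP2B6-2.2kb reporter. Treatment lasts 24 h with 0.75 uM PK11195 final present; ONE-Glo luminescence is the signal.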

Experiment [6] is described as follows: qHTS assay to identify small molecule antagonists of the estrogen related receptor signaling pathway with the pleiotropic PPARgamma coactivator (PGC) from Tox21 10K library - cell viability counter screen (AID 1224840; active means well fitted cell-killing curve with a large enough effect in the repeat runs, not every such curve was filed as active; further: nearly all actives have a fitted effect of over 40% in size; further: potency means the concentration at half of the fitted maximal effect). The procedure, abridged: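 Cell viability is measured by CellTiter-Fluor fluorescence in PGC/ERR cells that receive compounds after a 6-hour attachment period and are then incubated 17.5 hours at 37 C.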

Experiment [7] concerns the target Thyrotropin receptor (Homo sapiens) (UniProt P16473). Nature of the experiment: qHTS assay to identify small molecule agonists of the thyroid stimulating hormone receptor (TSHR) signaling pathway (AID 1224843; calls by dose curve; further: nearly all actives have a fitted effect of over 45% in size; further: potency means the concentration at half of the fitted maximal effect; on activation: on the % scale 0 is the no-effect control and ±100 the full control effect). Summed up: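 A cell-based cAMP HTRF format was run in TSHR-transfected HEK293 cells, 800 per well. Treatment: 30 min, room temperature. Detection: 1 h with labelled cAMP and anti-cAMP cryptate. Concentration-response over 15 points, three replicates.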

Experiment [8] is described as follows: qHTS assay to identify small molecule agonists of H2AX (AID 1224845; active means well fitted activation curve with a large enough effect in the signal ratio in the repeat runs, not every such curve was filed as active; the % refers to the signal ratio; further: on the % scale 0 is the no-effect control and ±100 the full control effect). Summed up:
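Phospho-H2AX Ser139 measured by HTRF (ex 320 nm; em 665 and 620 nm) after 24 hr antibody incubation. Compounds, 15 concentrations, 0.76% DMSO, were applied to CHO-K1 cells for 3hr at 37C before lysis.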

The nature of experiment [9]: qHTS assay to identify small molecule agonists of H2AX - cell viability counter screen (AID 1224847; calls by dose curve; further: nearly all actives have a fitted effect of over 30% in size; further: potency means the concentration at half of the fitted maximal effect). The procedure, abridged:
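We seed wild-type CHO-K1 cells overnight, treat them for 3 hr at 37C with compounds in 15-concentration series, and quantify remaining viability by CellTiter-Glo luminescence.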

The nature of experiment [10]: qHTS RealTime-Glo MT Cell Viability Assay in HepG2 cells - 24 hour (AID 1224867). Further: nearly all actives have a fitted effect of over 50% in size. Further: potency means the concentration at half of the fitted maximal effect. Summed up: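 Cell number in HepG2 cultures estimated from NanoLuc luminescence generated by metabolic reduction of a prosubstrate by living cells. The homogeneous, nonlytic format allowed repeated reads at 0, 8, 16, 24, 32 and 40 h of compound exposure.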
The nature of experiment [11]: qHTS RealTime-Glo MT Cell Viability Assay in HEK293 cells - 32 hour (AID 1224868). Further: nearly all actives have a fitted effect of over 50% in size. Further: potency means the concentration at half of the fitted maximal effect. The procedure, abridged:
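Homogeneous bioluminescent viability format in HEK293 cells (600 cells/well). Following 5 h at 37 C/5% CO2, 23 nL compound was pintooled; the signal was measured repeatedly during 40 h incubation.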

A short description of experiment [12]: A CellTox Green Cytotoxicity Assay to monitor cytotoxicity in HEK293 cells - 0 hour (AID 1224869). Further: on the % scale 0 is the no-effect control and ±100 the full control effect; nearly all actives have a fitted effect of over 50% in size. Summed up: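 Dead-cell fluorescence measured kinetically: asymmetric cyanine dye, HEK293, 600 cells/well, 5 h settle, 23 nL cpd/DMSO, 37 C, reads 0–40 h every 8 h.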
The nature of experiment [13]: qHTS RealTime-Glo MT Cell Viability Assay in HepG2 cells - 40 hour (AID 1224870). Further: nearly all actives have a fitted effect of over 50% in size. Further: potency means the concentration at half of the fitted maximal effect. Summed up:
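Real-time viability: cells seeded at 600 per well together with NanoLuc and cell-permeant prosubstrate, compounds added after 5 h incubation. Luminescence tracked at 0, 8, 16, 24, 32 and 40 h of exposure.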

The nature of experiment [14]: qHTS assay to identify small molecule agonists of the hypoxia (HIF-1) signaling pathway - cell viability counter screen (AID 1224844; calls by dose curve; further: nearly all actives have a fitted effect of over 50% in size; further: potency means the concentration at half of the fitted maximal effect). Summed up:
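Viability counter screen: HRE-bla ME-180 cells plated 5 hrs before compound addition, treated 17 hrs at 37C and 5% CO2, then CellTiter-Glo added after the FRET reporter read; luminescence after 30 min.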

Experiment [15] can be described thus: qHTS assay to identify small molecule agonists of the hypoxia (HIF-1) signaling pathway (AID 1224846; active means well fitted activation curve with a large enough effect in the signal ratio in the repeat runs, not every such curve was filed as active; the % refers to the signal ratio; further: on the % scale 0 is the no-effect control and ±100 the full control effect). Summed up:
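Agonist mode reporter screen. ME-180 cells stably expressing bla under HRE control received test compounds in DMSO for 17 hrs (37C, 5% CO2), and beta-lactamase activity was then detected with the CCF4-AM FRET substrate.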

Experiment [16] in a line: qHTS assay to identify small molecule antagonists of the estrogen related receptor signaling pathway with the pleiotropic PPARgamma coactivator (PGC) from Tox21 10K library (AID 1224841; call rule not given here; further: potency means the concentration at half of the fitted maximal effect). Summed up: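 Cells stably carrying the PGC/ERR reporter, seeded at 2,000 per well, received pin-transferred compounds 6 h post-plating. Exposure lasted 18 h at 37 C. Signal: One-Glo luminescence.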

The nature of experiment [17]: qHTS assay to identify small molecule agonists of the estrogen related receptor signaling pathway with the pleiotropic PPARgamma coactivator (PGC) from Tox21 10K library (AID 1224842). Further: on the % scale 0 is the no-effect control and ±100 the full control effect; nearly all actives have a fitted effect of over 15% in size. Summed up: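 Luminescence from One-Glo (30 min, room temperature) measured after PGC/ERR cells had 18 h at 37 C with pinned compound (23 nL in DMSO). Cells had been seeded at 2,000 per well and pre-incubated 6 h.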

Experiment [18] can be described thus: qHTS assay to identify small molecule antagonists of the estrogen related receptor (ERR) signaling pathway from Tox21 library (AID 1224848). Further: nearly all actives have a fitted effect of over 50% in size. Further: potency means the concentration at half of the fitted maximal effect. The procedure, abridged:
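ERR cell line, 2,000 cells/well. 6 h settle, then compound (DMSO) added; 18 h at 37 C; ONE-Glo luminescence after 30 min RT.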

The nature of experiment [19]: qHTS assay to identify small molecule agonists of the estrogen related receptor (ERR) signaling pathway from Tox21 library (AID 1224849; calls by dose curve; further: on the % scale 0 is the no-effect control and ±100 the full control effect; nearly all actives have a fitted effect of over 15% in size). Particulars: ERR reporter cell line, ONE-Glo luciferase, 18 h; at 92.4 µM (top of the series) unless noted. The procedure, abridged:
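Quantitative HTS in agonist format: NTP ERR cell line, compounds transferred in DMSO after 6 h plating, 18 h incubation at 37 C, ONE-Glo luminescence endpoint.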

Experiment [20] has as its target Luciferin 4-monooxygenase (Photinus pyralis) (UniProt P08659). Briefly: qHTS assay to identify small molecule inhibitors of firefly luciferase (AID 1224835). Further: potency means the concentration at half of the fitted maximal effect; nearly all actives have a fitted effect of over 25% in size. Summed up: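 Inhibition of purified Photinus luciferase is measured by luminescence. Substrate levels (D-luciferin, ATP) sit at their KM values. Each compound is tested in a concentration series.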

The structures appear in SMILES notation. Where “and” joins values, the source holds several entries; their conditions need not be identical. Equal values may be shown once. Unmarked numbers belong to inactive results. Results filed as inconclusive are left out. Calls of active or inactive are those of the source. Unless noted, the call rests on the fitted dose curve; in most records, active means well fitted curve in the direction sought with a large enough effect in the repeat runs; inconclusive means weak or mixed curves; inactive means no such curve, though single readings can be large; an effect the other way counts as inactive or inconclusive.

Chain of Thyrotropin receptor (Homo sapiens) (P16473 whole entry, looked up): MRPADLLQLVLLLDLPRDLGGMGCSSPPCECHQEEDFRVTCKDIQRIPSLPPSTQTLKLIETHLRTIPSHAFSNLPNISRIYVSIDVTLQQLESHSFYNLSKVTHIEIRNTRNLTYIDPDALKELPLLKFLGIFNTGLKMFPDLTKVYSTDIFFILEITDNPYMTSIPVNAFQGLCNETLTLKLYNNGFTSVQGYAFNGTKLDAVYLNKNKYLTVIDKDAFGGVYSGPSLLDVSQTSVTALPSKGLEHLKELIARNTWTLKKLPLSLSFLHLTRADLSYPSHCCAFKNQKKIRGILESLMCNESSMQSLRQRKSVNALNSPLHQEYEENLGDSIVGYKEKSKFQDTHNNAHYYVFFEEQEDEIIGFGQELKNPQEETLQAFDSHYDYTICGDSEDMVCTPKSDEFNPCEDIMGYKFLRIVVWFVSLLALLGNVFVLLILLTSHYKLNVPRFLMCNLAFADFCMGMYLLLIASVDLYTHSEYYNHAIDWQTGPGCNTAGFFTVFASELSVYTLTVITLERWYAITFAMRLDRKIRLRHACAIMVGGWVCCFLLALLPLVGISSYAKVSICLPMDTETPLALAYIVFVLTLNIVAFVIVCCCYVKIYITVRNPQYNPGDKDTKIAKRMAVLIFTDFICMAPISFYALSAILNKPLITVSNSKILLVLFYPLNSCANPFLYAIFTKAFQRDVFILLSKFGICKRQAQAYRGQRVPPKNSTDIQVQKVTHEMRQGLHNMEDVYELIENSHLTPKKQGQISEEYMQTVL
Chain of Nuclear receptor subfamily 1 group I member 3 (Homo sapiens) (Q14994 whole entry, looked up): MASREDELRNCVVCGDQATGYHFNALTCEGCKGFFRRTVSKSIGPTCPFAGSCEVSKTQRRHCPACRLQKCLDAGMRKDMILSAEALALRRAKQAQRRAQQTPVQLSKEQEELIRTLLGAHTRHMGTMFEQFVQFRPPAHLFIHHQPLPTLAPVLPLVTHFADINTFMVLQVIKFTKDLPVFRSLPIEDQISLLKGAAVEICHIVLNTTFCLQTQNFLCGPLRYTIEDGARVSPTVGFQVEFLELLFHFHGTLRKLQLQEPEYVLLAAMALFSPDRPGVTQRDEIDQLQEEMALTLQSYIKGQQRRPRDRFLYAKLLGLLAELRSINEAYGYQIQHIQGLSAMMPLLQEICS
Chain of Luciferin 4-monooxygenase (Photinus pyralis) (P08659 whole entry, looked up): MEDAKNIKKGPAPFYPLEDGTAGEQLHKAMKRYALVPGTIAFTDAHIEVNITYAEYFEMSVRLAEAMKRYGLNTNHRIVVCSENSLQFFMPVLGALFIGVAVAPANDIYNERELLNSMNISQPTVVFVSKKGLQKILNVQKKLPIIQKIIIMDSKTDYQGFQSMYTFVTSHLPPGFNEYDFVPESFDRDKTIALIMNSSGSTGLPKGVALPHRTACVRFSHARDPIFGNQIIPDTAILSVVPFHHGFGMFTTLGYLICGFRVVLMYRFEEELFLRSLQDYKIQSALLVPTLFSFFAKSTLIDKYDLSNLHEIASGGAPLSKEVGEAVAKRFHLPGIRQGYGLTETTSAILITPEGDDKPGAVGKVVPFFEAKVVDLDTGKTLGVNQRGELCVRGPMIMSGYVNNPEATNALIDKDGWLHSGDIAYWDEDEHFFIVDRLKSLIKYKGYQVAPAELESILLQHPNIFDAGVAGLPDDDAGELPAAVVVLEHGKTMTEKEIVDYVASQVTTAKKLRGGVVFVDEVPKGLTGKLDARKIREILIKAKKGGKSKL

As for `CC1(C)[C@H](C(=O)O[C@H](C#N)c2cccc(Oc3ccccc3)c2)[C@@H]1/C=C(\Cl)C(F)(F)F`, the Potency entry in experiment [1], in experiment [2], in experiment [3], in experiment [4], in experiment [5] and in experiment [6] was “inactive” throughout. The Potency entry in experiment [7], in experiment [8], in experiment [9], in [10], in experiment [11] and in [12] was “inactive” each time. In addition, the Potency result in experiment [13] is “inactive”.
Consider `N#C/C=C/c1ccccc1`, for which the Potency entry in experiment [1], in experiment [2], in [3], in experiment [4], in [5] and in experiment [6] was “inactive” throughout. Also, the Potency result in experiment [14], in experiment [9], in experiment [10], in experiment [12] and in experiment [13] was “inactive” throughout. The outcome in experiment [15] was inactive.
In the case of `CCOP(=S)(OCC)OC(Cl)C(Cl)(Cl)Cl` (centres undefined), the Potency entry in [1], in experiment [2], in experiment [3], in [4], in [6] and in experiment [16] was “inactive” each time. Further, the Potency result in [17], in experiment [7], in experiment [9], in [18], in experiment [10] and in [11] was “inactive” in each case. For the same compound, the Potency result in [13] is “inactive”. The compound was classed as inactive in experiment [15]. Besides, in experiment [19], the activity change, positive = activation is 4.56%.
As to `c1ccc(Nc2ccc3ccccc3c2)cc1`, the Potency result in [1], in experiment [2], in [3], in [4], in experiment [6] and in experiment [16] was “inactive” in each case. Moreover, the Potency entry in [18], in experiment [10], in experiment [12] and in [13] was “inactive” throughout. Besides, the Potency was 30.5 µM (active) and 48.6 µM (active) in [5]; 48.3 µM (active) in experiment [7]; 100 µM (active) and 80 µM (active) in experiment [9].
For `CCCCCCCCCCCCCCCCCCn1cc[n+](C)c1`, the Potency is 27.1 µM (active) in [1]; 24.2 µM (active) in [2]; 17.1 µM (active) in [3]; 43 µM (active) in [4]; 30.5 µM (active) in experiment [6]; 24.2 µM (active) in [16]. Also, the Potency in [14] is 43.4 µM (active); in [9], 22.4 µM (active); in experiment [18] it was 5.42 µM (active); in experiment [10] it was 34.5 µM (active); in experiment [11], 7.72 µM (active); in experiment [13] it was 21.7 µM (active). Also, the Potency entry in experiment [5], in experiment [17], in experiment [7] and in experiment [12] was “inactive” throughout.
For `CN(C)c1ccc(N=Nc2ccccc2)cc1`, the Potency in experiment [1] was 43.3 µM (active); in experiment [20], 252 nM (active). In addition, the Potency result in [7], in experiment [14], in [10], in [12] and in experiment [13] was “inactive” each time. The call in [15] was inactive.
For the compound `CCSC(C)CC1CC(=O)C(/C(CC)=N/OC/C=C/Cl)=C(O)C1` (centres undefined), the Potency result in [1], in experiment [2], in [3], in experiment [6], in [7] and in [18] was “inactive” each time. Further, the Potency result in experiment [10], in [11], in [12] and in [13] was “inactive” in each case. Further, the Potency in experiment [16] is 2.11 µM (active). In [15], the compound was called inactive.
As to `Oc1ccc2ccc3cccc4ccc1c2c34`, the Potency result in experiment [1], in experiment [2], in [3], in [4], in [6] and in experiment [7] was “inactive” each time. The Potency entry in [12] is “inactive”. The figures for the Potency in [5] and in experiment [11] were 61.1 µM (active) and 15.5 µM (active), respectively. Besides, the outcome in experiment [15] was inactive.
